Reference: PubChem BioAssay (Tox21)
Results filed as inconclusive are left out. Unmarked numbers belong to inactive results. Calls of active or inactive are those of the source. Calls come from the whole dose curve.

Test: qHTS assay to identify small molecule agonists of the progesterone receptor (PR) signaling pathway - cell viability counter screen (AID 1346799); note: nearly all actives have a fitted effect of over 45% in size
Details: PR-UAS-bla HEK293T viability, CellTiter-Glo luminescence, 16 h; series mostly up to 92.4 µM; activity change, negative = cytotoxicity: at the top concentration
Text: National Center for Advancing Translational Sciences [NCATS]
NIH Chemical Genomics Center [NCGC]
U.S. Environmental Protection Agency [EPA]
National Institutes of Environmental Health Sciences [NIEHS]
National Toxicology Program [NTP]
U.S. Food and Drug Administration [FDA]
Progesterone receptor (PR), a nuclear hormone receptor, plays an important role in development, metabolic homeostasis and reproduction. It is activated by the steroid hormone progesterone. Endocrine disrupting chemicals (EDCs) and their interactions with steroid hormone receptors like PR causes disruption of normal endocrine function. To identify the compounds that stimulate PR signaling, a PR-UAS-bla GripTite cell line i.e. PR-UAS-bla HEK293T (Invitrogen, Carlsbad, CA, USA) containing a beta-lactamase reporter gene under the control of an UAS response element was used to screen Tox21 10K compound library. The cytotoxicity of the Tox21 compound library against the PR-bla cell line was tested in parallel by measuring the cell viability using CellTiter-Glo assay in the same wells.
Tox21 Assay Protocol Summary:
PR-UAS-bla HEK293T cells were dispensed at 3,000 cells/5 uL of assay medium containing 2% charcoal stripped FBS per well into black wall/clear-bottom 1536-well plates using a Multidrop Combi (ThermoFisher Scientific, Waltham, MA) dispenser. After the assay plates were incubated at a 37C and 5% CO2 for 6 hr, 23 nL of compounds dissolved in DMSO, positive controls or DMSO only was transferred to the assay plate by a Pintool station (Kalypsys, San Diego, CA). The plates were incubated at 37C and 5% CO2 for 16 hr. Then 1 uL of LiveBLAzer B/G FRET substrate was added using a Flying Reagent Dispenser (FRD, Aurora Discovery, San Diego, CA), the plates were incubated at room temperature for 2 hours, and fluorescence intensity was measured by an Envision plate reader (PerkinElmer, Shelton, CT). For cell viability readout that measures cytotoxicity, 4 uL/well of CellTiter-Glo reagent was added into the assay plates using a FRD. After 30 min incubation at room temperature, the luminescence intensity in the plates was measured using a ViewLux (PerkinElmer) plate reader.
% is set by controls: 0 for no effect and ±100 for the full control effect; potency is the fitted concentration of half-maximal effect.

| SMILES | Potency | activity change, negative = cytotoxicity |
| --- | --- | --- |
| CCCCCCCCCCCCCCCCOS(=O)(=O)O | 18.8 µM (active) |  |
| COC(C)OC |  | -3.79% |
| CCOC(=O)C(F)(F)F |  | -18.9% |
| CCCCCCCCCCO[C@@H]1O[C@H](CO)[C@@H](O)[C@H](O)[C@H]1O |  | 17.8% |
| CNCCCN1c2ccccc2CCc2ccccc21 | 21.1 µM (active) |  |
| Cc1cc(C(=O)O)ccc1[N+](=O)[O-] |  | -3.97% |
| CCOc1ccc(N)c([N+](=O)[O-])c1 |  | -3.5% |
| CN(C)C(=O)NC1(c2ccccc2)CCN(CC[C@@]2(c3ccc(F)c(F)c3)CN(C(=O)c3ccccc3)CCO2)CC1 |  | -1.95% |
| C[C@@H]1C[C@H]2[C@@H]3CCC4=CC(=O)C=C[C@]4(C)[C@@]3(F)[C@@H](O)C[C@]2(C)[C@@]1(O)C(=O)COC(=O)c1ccncc1 |  | 5.35% [at 42.5 µM] |
| CN(C)c1ccc(CCO)cc1 |  | 7.18% |
| OCCNCc1ccccc1 |  | -9.99% |
| CCCCC(CC)CN1C(=O)C2C3C=CC(C3)C2C1=O (stereo not given) |  | 2.48% |
| CCCCCCCCCCCCCCOS(=O)(=O)O | 30.6 µM (active) |  |
| Cc1ccc(C(C)OC(=O)C2(C)CCC(C(=O)O)C2(C)C)cc1 (stereo not given) |  | 7.47% [at 42.5 µM] |
| NCc1ccccc1Sc1ccccc1CO |  | 2.24% [at 42.5 µM] |
| O=C(Cl)c1cc(C(=O)Cl)cc(C(=O)Cl)c1 |  | -29.5% |
| CC(C)Cc1ccc(C(C)C(=O)OCc2ccccn2)cc1 (stereo not given) |  | -1.99% [at 42.5 µM] |
| C[Si](C)(CCCN)O[Si](C)(C)CCCN |  | 1.49% |
| COc1ccc(C)cc1[N+](=O)[O-] |  | -2.61% |
| CN1CCN(C(c2ccccc2)c2ccccc2)CC1 |  | -9.78% [at 42.5 µM] |

| SMILES | Potency | activity change, negative = cytotoxicity |
| --- | --- | --- |
| CN(C)CCOC(c1ccccc1)c1ccc(Br)cc1 (stereo not given) | 16.8 µM (active) |  |
| C=CC(=O)OCCOc1ccccc1 |  | -0.964% |
| CCCCCCCN |  | -4.48% |
| CCC(CC)Nc1ccc(C)c(C)c1 |  | 3.34% |
| COc1cccc(N(C)C(=S)Oc2ccc3c(c2)CCCC3)n1 |  | -5.97% [at 42.5 µM] |
| CC(=O)NO |  | 9.61% [at 42.5 µM] |
| CC1=CC[C@H](C(C)C)C=C1 |  | -1.35% |
| CCCCC(CC)COC(=O)COc1ccc(Cl)cc1Cl (stereo not given) |  | -14.1% |
| N=c1ccn2c(n1)O[C@H]1[C@H](O)[C@@H](CO)O[C@H]12 |  | -13.9% |
| O=C1[C@H]2CCCC[C@H]2C(=O)N1CCCCN1CCN(c2nsc3ccccc23)CC1 |  | 1.62% [at 42.5 µM] |
| OCc1cc(C(O)CNCCCCCCOCCCCc2ccccc2)ccc1O (stereo not given) |  | 7.22% [at 42.5 µM] |
| CC(=O)[O][Al][O]C(C)=O |  | 0.787% |
| C[C@@H](c1ncncc1F)C(O)(Cn1cncn1)c1ccc(F)cc1F (stereo not given in full) |  | 0.174% [at 42.5 µM] |
| NC(N)=NCCC[C@H](N)C(=O)O |  | -1.33% [at 8.39 µM] |
| CCOC(=O)COC(=O)c1cc(Oc2ccc(C(F)(F)F)cc2Cl)ccc1[N+](=O)[O-] |  | 1.02% |
| Cc1ccccc1S(=O)(=O)O |  | 0.215% |
| CC(CC=O)c1ccccc1 (stereo not given) |  | -9.08% |
| Nc1ccc(S(=O)(=O)Nc2ccccc2)cc1 |  | 2.53% [at 42.5 µM] |
| Cc1ncc(CO)c(C=O)c1O |  | -4.14% [at 42.5 µM] |
| O=C(O)c1ccc(-n2nc(-c3ccccc3O)nc2-c2ccccc2O)cc1 |  | 31.4% [at 42.5 µM] |
